Screening data deposited in PubChem BioAssay by Columbia University Molecular Screening Center.
Most compounds without a hit are left out; they make up all but 1.2% or so of the library.
NFkB transloc inh – blocks IL-1B driven NFkB nuclear translocation in HUVEC cells; HUVEC IL-1B NFkB p65 nuclear translocation imaging; inhibition, % at 2 µM; actives 0.43% (n = 94,000); AID 796;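 active = inhibition above about 30% together with a positive call from visual inspection of the well image, limit read from the data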;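 also: nuclear over cytoplasmic p65 intensity ratio measured by imaging; 0% = IL-1B stimulated DMSO wells and 100% = unstimulated DMSO wells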
sEH inhibitor – inhibitors of human soluble epoxide hydrolase; inhibition, % at 2 µM; actives 0.34% (n = 91,000); P34913; recombinant human sEH enzymatic activity assay; in the data active = inhibition above about 80%
Target sequence (P34913 whole entry, looked up): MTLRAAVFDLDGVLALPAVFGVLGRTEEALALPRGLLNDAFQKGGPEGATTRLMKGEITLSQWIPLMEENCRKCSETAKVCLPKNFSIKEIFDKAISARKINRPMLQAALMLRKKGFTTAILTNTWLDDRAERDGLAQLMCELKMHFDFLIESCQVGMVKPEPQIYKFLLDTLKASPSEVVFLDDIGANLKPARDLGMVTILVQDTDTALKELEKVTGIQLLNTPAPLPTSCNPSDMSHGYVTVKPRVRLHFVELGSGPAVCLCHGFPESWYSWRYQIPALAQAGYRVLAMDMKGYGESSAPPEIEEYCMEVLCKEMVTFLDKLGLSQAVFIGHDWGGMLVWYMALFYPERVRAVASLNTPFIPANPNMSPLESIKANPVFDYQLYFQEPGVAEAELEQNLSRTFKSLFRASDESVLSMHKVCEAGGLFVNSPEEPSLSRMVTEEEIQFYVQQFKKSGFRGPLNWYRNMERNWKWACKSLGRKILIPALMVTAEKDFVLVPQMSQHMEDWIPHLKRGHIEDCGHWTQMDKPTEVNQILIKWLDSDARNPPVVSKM
sEH activator – activators of human soluble epoxide hydrolase. activation, % at 2 µM. P34913. actives 0.04% (n = 91,000). purified human sEH enzymatic activity, activator screen. AID 717; in the data active = activation above about 37%
IL1B NFkB pot – enhances IL-1B driven NFkB nuclear translocation; AID 819; actives 0.3% (n = 94,000); HUVEC IL-1B NFkB p65 nuclear translocation imaging; activation, % at 2 µM;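 active = activation above 40%, about the mean plus 3 SD, also judged a hit on visual image review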;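 also: percent activation is computed from the nuclear over cytoplasmic p65 intensity ratio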
HUVEC tox IL1B – toxic to HUVEC cells under IL-1B stimulation; actives 0.41% (n = 94,000); HUVEC cell count loss, Hoechst imaging, IL-1B stimulated; cell count reduction, % at 2 µM; AID 845;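 active = cell count reduction more than 3 SD above the screen-wide mean, cut at about 70% in these data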;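 also: normalized per plate to untreated control cells as the no-loss baseline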
Active calls of the source: *.

Results for Nc1nc(-c2ccc(Br)s2)c(Br)s1 ?
NFkB transloc inh: -4; sEH inhibitor: -7; sEH activator: 10; IL1B NFkB pot: 4; HUVEC tox IL1B: 12

How did Cc1ccc(-n2nc3ccc(NC(=O)c4ccc5c(c4)OCO5)cc3n2)cc1 do in these assays?
NFkB transloc inh: -9; sEH inhibitor: 10; sEH activator: -8; IL1B NFkB pot: 9; HUVEC tox IL1B: -10

How did COc1ccccc1/C=c1\sc2nc(-c3ccccc3OC)nn2c1=O do in these assays?
NFkB transloc inh: -52; sEH inhibitor: -9; sEH activator: 9; IL1B NFkB pot: 52*; HUVEC tox IL1B: 14

What do the screens show for `Cc1cc(C)n(-c2nc3ccccc3nc2Nc2ccc3[nH]c(=O)[nH]c3c2)n1`?
NFkB transloc inh: -7; sEH inhibitor: -18; sEH activator: 12; IL1B NFkB pot: 7; HUVEC tox IL1B: -100

Results for COc1ccccc1N1CCN(C(=O)c2cc(-c3ccc(Cl)cc3)on2)CC1 ?
NFkB transloc inh: 44*; sEH inhibitor: -20; sEH activator: 21; IL1B NFkB pot: -44; HUVEC tox IL1B: 14

Results for COC(=O)c1cc(OC)c(OC)cc1NC(=O)c1oc2ccccc2c1C ?
NFkB transloc inh: 2; sEH inhibitor: 13; sEH activator: -14; IL1B NFkB pot: -2; HUVEC tox IL1B: 11

How did Oc1c(Br)cc(C2N=C(c3ccccc3Cl)NO2)cc1Br (stereo not drawn) do in these assays?
NFkB transloc inh: -6; sEH inhibitor: -12; sEH activator: 16; IL1B NFkB pot: 6; HUVEC tox IL1B: -1

How did CC(=O)Nc1c2c(nn1-c1ccc(C)cc1C)CSC2 do in these assays?
NFkB transloc inh: -36; sEH inhibitor: 12; sEH activator: -9; IL1B NFkB pot: 36; HUVEC tox IL1B: -17

What do the screens show for `Cc1noc(-c2ccccc2OC(=O)c2ccccc2)n1`?
NFkB transloc inh: -53; sEH inhibitor: 5; sEH activator: -5; IL1B NFkB pot: 53*; HUVEC tox IL1B: 1

What do the screens show for `O=C1CCCCN1CCc1c[nH]c2ccccc12`?
NFkB transloc inh: -5; sEH inhibitor: -24; sEH activator: 20; IL1B NFkB pot: 5; HUVEC tox IL1B: 86*

Results for N/C(COc1cccc(C(F)(F)F)c1)=N\NC(=O)c1cccnc1Oc1ccccc1 ?
sEH inhibitor: 18; sEH activator: -17

Results for Cc1ccc(N(CC(=O)NCc2ccc3c(c2)OCO3)S(=O)(=O)c2c(C)noc2C)cc1 ?
NFkB transloc inh: -10; sEH inhibitor: 2; sEH activator: -2; IL1B NFkB pot: 10; HUVEC tox IL1B: 16

Results for Cc1cc(C)n(S(=O)(=O)/C=C/c2ccccc2)n1 ?
NFkB transloc inh: -1; sEH inhibitor: 5; sEH activator: -2; IL1B NFkB pot: 1; HUVEC tox IL1B: -10

How did Cc1noc(C)c1CSc1nc2ccccc2c(=O)n1-c1ccc(Cl)cc1 do in these assays?
NFkB transloc inh: 1; sEH inhibitor: 2; sEH activator: -2; IL1B NFkB pot: -1; HUVEC tox IL1B: 89*

Results for CCOC(=O)Nc1ccc2c(c1)N(C(=O)OC)c1ccccc1CC2 ?
NFkB transloc inh: -10; sEH inhibitor: -44; sEH activator: 41*; IL1B NFkB pot: 10; HUVEC tox IL1B: 3

How did COCc1cc(Sc2ccc(Cl)cc2Cl)nc(-c2ccccc2)n1 do in these assays?
NFkB transloc inh: -12; sEH inhibitor: -1; sEH activator: 0; IL1B NFkB pot: 12; HUVEC tox IL1B: -7

How did CCOC(=O)c1[nH]c2ccc(F)cc2c1NC(=O)CN1CCc2cc(OC)c(OC)cc2C1 do in these assays?
NFkB transloc inh: -48; sEH inhibitor: 1; sEH activator: -2; IL1B NFkB pot: 48*; HUVEC tox IL1B: 5

How did O=C1N(CCCCN2C(=O)C3(OCCO3)c3ccccc32)c2ccccc2C12OCCO2 do in these assays?
NFkB transloc inh: -24; sEH inhibitor: -8; sEH activator: 10; IL1B NFkB pot: 24; HUVEC tox IL1B: -27

What do the screens show for `c1ccc2oc(-c3ccc4nc[nH]c4c3)nc2c1`?
NFkB transloc inh: 52*; sEH inhibitor: -7; sEH activator: 10; IL1B NFkB pot: -52; HUVEC tox IL1B: -31

How did O=C(O)CCCCCNC(=O)c1ccccc1 do in these assays?
NFkB transloc inh: 0; sEH inhibitor: 0; sEH activator: -3; IL1B NFkB pot: -1; HUVEC tox IL1B: -7

Results for COC(=O)c1c(NC(=O)CC2Nc3ccccc3NC2=O)sc(C)c1C (stereo not drawn) ?
NFkB transloc inh: 5; sEH inhibitor: -2; sEH activator: 4; IL1B NFkB pot: -5; HUVEC tox IL1B: 0

How did COc1ccc(Cl)cc1NC(=O)N1CCN(C2CCCCC2)CC1 do in these assays?
NFkB transloc inh: -14; sEH inhibitor: 8; sEH activator: -5; IL1B NFkB pot: 14; HUVEC tox IL1B: 3

Results for O=C(OCn1ncc(Br)c(Br)c1=O)c1ccccc1Cl ?
NFkB transloc inh: 65*; sEH inhibitor: -4; sEH activator: 4; IL1B NFkB pot: -88; HUVEC tox IL1B: 44

What do the screens show for `Cc1cccc(N(C)S(=O)(=O)c2ccc3[nH]c(=O)c(=O)[nH]c3c2)c1`?
NFkB transloc inh: 9; sEH inhibitor: -3; sEH activator: 3; IL1B NFkB pot: -9; HUVEC tox IL1B: 73*

How did O=C(CCl)Nc1cc(-c2ccccc2)nn1-c1ccccc1 do in these assays?
NFkB transloc inh: -17; sEH inhibitor: -27; sEH activator: 26; IL1B NFkB pot: 17; HUVEC tox IL1B: 88*

What do the screens show for `O=C(Nc1ccc(Cc2ccncc2)cc1)C1CCC(N2C(=O)C3C4C=CC(C5CC45)C3C2=O)CC1` (stereo not drawn)?
NFkB transloc inh: 12; sEH inhibitor: 86*; sEH activator: -87; IL1B NFkB pot: -12; HUVEC tox IL1B: -174

What do the screens show for `O=C1OC(c2ccccc2)/C(=C(/O)c2ccc(Cl)cc2)C1=O` (stereo not drawn)?
NFkB transloc inh: 38*; sEH inhibitor: 3; sEH activator: -1; IL1B NFkB pot: -38; HUVEC tox IL1B: 10

How did CC(=O)CCc1c[nH]c2c(C(=O)O)cccc12 do in these assays?
NFkB transloc inh: 41*; sEH inhibitor: -2; sEH activator: 2; IL1B NFkB pot: -41; HUVEC tox IL1B: -5

How did CCCC(=O)Nc1c2c(nn1-c1ccc(C)cc1C)CSC2 do in these assays?
NFkB transloc inh: 15; sEH inhibitor: 0; sEH activator: 0; IL1B NFkB pot: -15; HUVEC tox IL1B: 83*

Results for CC(C)(C)C(=O)Nc1ccnc(-c2cccnc2)n1 ?
NFkB transloc inh: -9; sEH inhibitor: 9; sEH activator: -7; IL1B NFkB pot: 9; HUVEC tox IL1B: -44

Results for COc1cccc(-c2nc(CS(=O)(=O)CC(=O)NCCCOC(C)C)c(C)o2)c1 ?
NFkB transloc inh: 12; sEH inhibitor: -3; sEH activator: 2; IL1B NFkB pot: -12; HUVEC tox IL1B: 95*

How did O=C1C2C(C(=O)N1Cc1ccco1)C1C=CC2C12CC2 (stereo not drawn) do in these assays?
sEH inhibitor: -9; sEH activator: 6
